D1 antag = Antagonist of Human D 1 Dopamine Receptor: qHTS; D(1A) dopamine receptor (Homo sapiens), P21728; HEK293 TREx D1 cells, calcium flux, dopamine EC80; hits give low values; activity change, negative = inhibition, % at 10 µM; hit rate 3.2% among 360,000; in the data active = activity change below about -30%; also: % is scaled to controls: 0 for no effect and ±100 for the full control effect
Target sequence (P21728 whole entry, looked up): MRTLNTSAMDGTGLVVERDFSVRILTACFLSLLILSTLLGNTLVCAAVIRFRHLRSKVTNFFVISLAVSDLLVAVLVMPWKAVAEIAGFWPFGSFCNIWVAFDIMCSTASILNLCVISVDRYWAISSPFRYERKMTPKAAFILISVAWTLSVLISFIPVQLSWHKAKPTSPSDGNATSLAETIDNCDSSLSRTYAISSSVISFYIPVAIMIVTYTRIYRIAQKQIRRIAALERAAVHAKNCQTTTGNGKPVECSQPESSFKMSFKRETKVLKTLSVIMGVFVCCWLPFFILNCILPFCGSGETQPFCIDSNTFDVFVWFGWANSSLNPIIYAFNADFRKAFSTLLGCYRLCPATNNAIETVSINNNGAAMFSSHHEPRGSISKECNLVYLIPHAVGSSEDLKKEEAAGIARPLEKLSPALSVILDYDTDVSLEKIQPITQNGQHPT
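Compound effects on dopamine-evoked calcium signalling were measured in tetracycline-induced HEK293 Trex D1 cells. Dopamine at EC80 followed a 180 s compound pre-read, and fluorescence was tracked kinetically for 180 s more.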
D1 PAM = Potentiators of Human D1 Dopamine Receptor: qHTS; HEK293 TREx D1 cells, calcium flux, dopamine EC20 potentiation; hit rate 0.036% among 360,000; AID 504651, 2011; potentiation, % at 10 µM; in the data active = potentiation above about 30%; also: 0% is about no effect
D3 antag = qHTS of D3 Dopamine Receptor Antagonist: qHTS; D(3) dopamine receptor (Homo sapiens), P35462; D3R cells, DiscoveRx beta-arrestin luminescence, antagonist mode; hits give low values; max response, negative = inhibition, %; hit rate 2.5% among 360,000; in the data active = max response below about -50%; also: % is scaled to controls: 0 for no effect and ±100 for the full control effect
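Cells expressing the human receptor were seeded at 1500 cells/well, incubated overnight at 37 degrees C in 5% CO2, then exposed to library compounds with dopamine controls for 90 minutes at 37 degrees C before luminescent detection.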
D1 agonist = Allosteric Agonists of the Human D1 Dopamine Receptor: qHTS. hit rate 1% among 360,000. HEK293 T-REx D1 cells, calcium flux, agonist mode. D(1A) dopamine receptor (Homo sapiens), P21728. AID 504660, 2011. activation, % at 2 µM; in the data active = activation above about 30%; also: 0% is about no effect
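Inducible HEK293 T-REx D1 cells, force-coupled to calcium signalling, were plated at 4000 cells/well with tetracycline and held overnight at 30 C. After no-wash calcium dye loading, compound-evoked calcium rise over 180 s flagged agonists.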
DRD3 agonist = qHTS of D3 Dopamine Receptor Agonist: qHTS; D3R DiscoveRx beta-arrestin cells, luminescence, 90 min; D(3) dopamine receptor (Homo sapiens), P35462; max activation, %; AID 652048, 2013; hit rate 0.58% among 410,000; in the data active = max activation above about 30%; also: 0% is about no effect
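Agonist-mode cell screen: cells plated at 1500/well and incubated overnight at 37 °C, then exposed to library compounds for 90 min at 37 °C. Detection reagent was added for 30–60 min at room temperature, and luminescence was read.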
The depositor's hits bear a star; ? = inconclusive; / = no result given. The list is not random: actives were taken first. Their share in the collection is about 6.1%.

SMILES | D1 antag | D1 PAM | D3 antag | D1 agonist | DRD3 agonist
O=c1ccc2ccccc2c2ccccc12 | / | / | -79* | / | -11
COc1ccccc1NC(=O)Cn1c(=O)c(CNc2ccc(C)cc2)cc2cc3c(cc21)OCCO3 | -16 | 4 | / | 4 | 0
O=C(Nc1ccccc1)Nc1nnc([C@@H]2C[C@H](O)[C@@H](CO)O2)s1 | / | / | -68* | / | -12
Cn1c(CCNC(=O)c2ccc(Cl)c(Cl)c2)nnc1SCc1ccc(Cl)c(Cl)c1 | -2 | 6 | -53* | -1 | 0
CCCCNc1nc2c(S(=O)(=O)c3ccc(Br)cc3)nnn2c2ccsc12 | -27 | -7 | / | 0 | 3
CC(C)OCCCNC(=O)Cn1ncc2c(=O)oc3ccccc3c21 | -4 | 2 | 0 | 5 | 3
O=C(CSc1ccc(S(=O)(=O)N2CCOCC2)cn1)Nc1ccc(OC(F)F)cc1 | -27 | -14 | 5 | 8 | -6
N#Cc1nc(NCC(F)F)c2ncn(-c3cccc(Cl)c3)c2n1 | -49* | -1 | / | 0 | /
CC(=O)c1ccc(OCC(O)CN(C)Cc2cccs2)cc1 (stereo unspecified) | -43* | 1 | ? | 37* | -4
O/N=C/c1cc(Br)ccc1OCc1ccc(F)cc1 | / | / | 10 | / | 1
COc1ccc(NC(=O)NC2CCCc3ccccc32)cc1 (stereo unspecified) | -43* | -9 | -10 | 2 | -2
COc1cccc(-c2ccc(NC(=O)C3CCCN(CCCn4cccn4)C3)cc2)c1 (stereo unspecified) | -12 | -11 | 13 | 38* | -8
O=C(COc1ccc2ccccc2c1CN1CCOCC1)N1CCc2ccccc21 | 2 | -8 | -69* | 0 | -9
Cc1ccc(Sc2c(C)nn(C(=O)COc3ccc(F)cc3)c2C)cc1 | -4 | -4 | / | 11 | -16
Cc1ccc(CN(C(=O)COc2cccc([N+](=O)[O-])c2)c2ccccn2)o1 | 1 | -1 | / | -3 | 4
CC(=O)c1cccc(NC(=O)c2cc(C(C)C)on2)c1 | -36* | 0 | 15 | 3 | -7
COc1cccc(NC(=O)Nc2cc(C(=O)O)ccc2C)c1 | -43* | -6 | -16 | 3 | -10
CCCCCCCCCCCC(=O)OC[C@@H](O)C1OC[C@H](O)[C@H]1O (stereo partly specified) | / | / | / | / | 2
Cc1ccc(NC(=O)c2ccc(F)c(S(=O)(=O)NCCc3ccccc3)c2)cc1F | -30* | -1 | / | 12 | 5
CC(C)Oc1cc(F)ccc1-c1cc(C(=O)NCC2CCCCC2)[nH]n1 | / | / | -83* | / | -11
CN1CCN(C(=O)c2c(NC(=O)c3ccco3)sc3c2CCC(C(C)(C)C)C3)CC1 (stereo unspecified) | -1 | -6 | -18 | 34* | -4
OCCC1CN(Cc2cccc(F)c2F)CCN1CCc1ccccc1 (stereo unspecified) | 5 | -1 | -19 | 1 | -13
CN1CCN(/N=C/c2ccc(N(c3ccccc3)c3ccccc3)cc2)CC1 | 24 | 2 | ? | 5 | -19
Cc1ccc(-c2noc(-c3ccoc3C)n2)cc1 | -8 | 7 | 20 | 104* | 1
COc1ccc(-c2oc(=O)c3cc(OC)c(OC)cc3c2-c2cc(F)cc(OC)c2)cc1 | / | 1 | 61 | -2 | 22
SMILES | D1 antag | D1 PAM | D3 antag | D1 agonist | DRD3 agonist
CC1Cc2cc(S(=O)(=O)CCC(=O)Nc3ccccc3F)ccc2N1C(=O)C1CC1 (stereo unspecified) | -11 | 1 | / | 2 | 5
O=C(NC(NC(=S)Nc1c(Cl)cccc1Cl)C(Cl)(Cl)Cl)OCc1ccccc1 (stereo unspecified) | -8 | -10 | -69* | 12 | -17
CCN(C(=O)COC(=O)Cc1cccc2ccccc12)C1CCS(=O)(=O)C1 (stereo unspecified) | -3 | -6 | 6 | 2 | -3
CCOc1ccc(NC(=O)/C(C#N)=C\c2ccc(-c3ccc(Cl)cc3)o2)cc1 | -3 | -1 | / | -1 | 8
Cc1ccc(CCNC(=O)c2cn(C)c3ccc(S(=O)(=O)N4CCC(C)CC4)cc3c2=O)cc1 | 0 | 5 | / | -2 | -7
CCn1cc([N+](=O)[O-])c(C(=O)N2N=C(c3cccc4ccccc34)CC2c2ccccc2O)n1 (stereo unspecified) | 12 | 12 | ? | 0 | 1
O=C(O)c1ccc(N=N/C(=N\Nc2ccc(C(=O)O)cc2)c2ccccc2)cc1 | -3 | -2 | -53* | 18 | -29
Cc1cc(C)c(NC(=O)c2nc3ccccc3nc2N2CCCCC2)c(C)c1 | 18 | 6 | / | 16 | 6
Cc1cccc(Nc2cc(C)c3c(O)cccc3n2)c1C | -92* | -10 | -11 | 13 | 0
O=C(CSc1nnc(COc2ccc(Cl)cc2)o1)Nc1ccccc1 | -4 | -3 | / | 4 | 0
CCn1cc(C(=O)NCCCO)c(=O)c2cc(F)c(N3CCN(C)CC3)cc21 | 7 | 0 | -8 | 3 | -5
O=C(CCN1CCN(c2ccccc2F)CC1)Nc1ccccc1Cl | -20 | -19 | ? | 2 | 7
CCOC(=O)c1cc(C(=O)OCC)c2ccccn2c1=O | -33* | -3 | -9 | 1 | 1
O=[N+]([O-])c1ccc(-c2nc(C(Cl)Cl)c3ccccc3n2)cc1 | -6 | 0 | -59* | 0 | -13
COc1ccc(-c2cn(CCC(=O)O)c(-c3ccc(Cl)nc3)n2)cc1 | 13 | -4 | 37 | 0 | 52*
CCOC(=O)c1c(C)[nH]c(C(=O)OCc2ccccc2)c1C | -3 | 6 | 17 | 6 | 8
COc1ccc(/C=c2\s/c(=C/C(=O)c3ccc(C)cc3)[nH]c2=O)c(OC)c1 | -3 | -6 | 10 | 136* | -3
COc1ccc(/C=N/NC(=O)c2ccncc2)cc1CN1CCN(c2ccc(F)cc2)CC1 | -12 | -5 | -55* | 0 | -14
O=C(c1ccco1)N(Cc1cccc([N+](=O)[O-])c1)c1ccc(Br)cc1 | -36* | -2 | ? | 30 | -12
Cc1ccc(Cn2nnc3c(=O)n(CC(=O)OCc4ccccc4)cnc32)cc1 | -33* | -7 | -7 | 4 | -4
Cc1ccc(S(=O)(=O)C2(C(=O)Nc3ccc(Cl)c(C(F)(F)F)c3)CC2)cc1 | 0 | 0 | / | 3 | 3
COc1ccc(OC)c(NC(=O)Cn2cc(C(=O)c3ccco3)c3ccccc32)c1 | 11 | 2 | 7 | 0 | -4
CN1CCCN(Cc2ccc(Cl)cc2Cl)CC1 | 0 | -8 | -78* | 9 | -34
O=C(Nc1cccc(-c2ccc(N3CCOCC3)nn2)c1)c1ccccc1 | 15 | 0 | 12 | 0 | 7
Cc1csc(N/N=C/c2ccc(O)c([N+](=O)[O-])c2)n1 | -9 | -6 | -54* | 0 | -10
Cc1nc(SCC(=O)Nc2ccccc2F)[nH]c(=O)c1Cc1ccccc1 | -10 | -3 | / | 9 | 3
COc1cccc(N2CCN(C(=O)c3ccc(CS(=O)Cc4ccccc4Cl)o3)CC2)c1 (stereo unspecified) | -10 | -4 | 12 | 0 | -8
